Records with an inconclusive call do not appear. Activity calls are given as the source filed them. Unless noted, calls come from the whole dose curve; as a rule, active = well fitted cell-killing curve with a large enough effect; inconclusive = small, poorly fitted or top-dose-only effect; inactive = flat fitted curve, though single readings scatter.
Columns and labels:
[1] = Cell Viability - LYMP2-025 (AID 976);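 note: series mostly up to about 92 µM; plate controls were DMSO only for no effect and tetraoctylammonium bromide control for full effect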
Method in brief: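 Seed 2500 LYMP2-025 cells/well; 5 hr at 37 C; add compound; 24 hr at 37 C; add CellTiter-Glo; 30 min RT; read luminescence. AC50 from Hill-modelled concentration-response.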

[2] = Cell Viability - LYMP2-002 (AID 977);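 note: series mostly up to about 92 µM; plate controls were DMSO only for no effect and 92 µM tetraoctylammonium bromide for full effect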
Method in brief: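 Luminescent ATP readout (CellTiter-Glo, 30 min room temperature) after 24 h compound exposure at 37 C of a human lymphoblastoid line, 2500 cells/well. AC50 values derived by standard Hill fitting of qHTS concentration-response data.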

[3] = Cell Viability - LYMP2-007 (AID 979);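 note: cells exposed to compound for 24 h before reading; 0% = DMSO only and the negative end = 92 µM tetraoctylammonium bromide; nearly all actives have a fitted effect of over 60% in size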
Method in brief: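 Luminescent ATP signal (CellTiter-Glo) serves as the viability read-out after 24 hr compound treatment of lymphoblastoid cells in complete medium at 37 C. Concentration-response data were fitted to the Hill equation to give AC50 values.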

[4] = Cell Viability - LYMP2-008 (AID 980); note: % is set by controls: 0 for no effect and ±100 for the full control effect; nearly all actives have a fitted effect of over 60% in size
Method in brief: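 qHTS, human lymphoblastoid line, 2500 cells/well; 5 hr preincubation, 24 hr compound, 37 C. CellTiter-Glo ATP luminescence. AC50 via Hill equation. Tetraoctylammonium bromide positive control.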

[5] = Cell Viability - LYMP2-010 (AID 981); note: % is set by controls: 0 for no effect and ±100 for the full control effect; nearly all actives have a fitted effect of over 55% in size
Method in brief: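 Luminescent ATP signal (CellTiter-Glo) served as the viability read-out. Cells of the human lymphoblastoid line were treated with compound over a concentration range for 24 hours at 37 C, and AC50 values came from Hill-equation modeling.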

[6] = Cell Viability - LYMP2-012 (AID 982);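 note: cellular ATP by luciferase luminescence where a drop means cytotoxicity; cells exposed to compound for one day before reading; 0% = DMSO only and full loss = 92 µM tetraoctylammonium bromide; nearly all actives have a fitted effect of over 55% in size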
[7] = Cell Viability - LYMP2-014 (AID 983);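 note: series mostly up to about 92 µM; plate controls were DMSO only for no effect and 92 µM tetraoctylammonium bromide for full effect; nearly all actives have a fitted effect of over 50% in size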
Method in brief: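 Luminescent ATP signal (CellTiter-Glo, 30 min at room temperature) serves as the viability read-out after 24 hr compound exposure at 37 C. Cells were seeded at 2500 per well and settled 5 hr beforehand.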

[8] = Cell Viability - LYMP2-018 (AID 985);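 note: plate controls were DMSO only for no effect and tetraoctylammonium bromide at 92 µM for full effect; nearly all actives have a fitted effect of over 50% in size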
Method in brief: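 Luminescent ATP signal (CellTiter-Glo, read after 30 min at room temperature) reports viable cells after 24 hr compound treatment at 37 C. Concentration-response data were fitted to the standard Hill equation for AC50.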

[9] = Cell Viability - LYMP2-020 (AID 986);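 note: series mostly up to about 92 µM; plate controls were DMSO only for no effect and tetraoctylammonium bromide at 92 µM for full effect; nearly all actives have a fitted effect of over 55% in size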
Method in brief: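 Luminescent ATP signal (CellTiter-Glo, 30 min at room temperature) is the read-out after 24 h compound treatment of lymphoblastoid cells at 37 C. AC50 values come from Hill-equation fits across concentrations.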

[10] = Cell Viability - LYMP2-022 (AID 987);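 note: 0% = DMSO alone and full effect = tetraoctylammonium bromide at 92 µM; nearly all actives have a fitted effect of over 55% in size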
Method in brief: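 qHTS: human lymphoblastoid cells 2500/well; 5 hr 37 C; cpd added; 24 hr 37 C; CellTiter-Glo, 30 min RT; luminescence. AC50 via Hill fit; tetraoctylammonium bromide positive ctrl.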

[11] = Cell Viability - LYMP2-024 (AID 988);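 note: plate controls were DMSO only for no effect and 92 µM tetraoctylammonium bromide for full effect; nearly all actives have a fitted effect of over 60% in size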
Method in brief: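 Steps: seed 2500 cells/well, 5 hr 37 C; add compound, 24 hr 37 C; add CellTiter-Glo, 30 min room temperature; read luminescence. AC50 derived by Hill modelling of concentration-dependent ATP loss.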

[12] = Cell Viability - LYMP2-026 (AID 989); note: % is set by controls: 0 for no effect and ±100 for the full control effect; nearly all actives have a fitted effect of over 50% in size
Method in brief: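 Luminescent ATP signal (CellTiter-Glo, 30 min room temperature) measures viable lymphoblastoid cells after 24 hr compound treatment at 37 C. Decreased ATP reflects acute toxicity; AC50 values come from Hill-equation modeling.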

[13] = Cell Viability - LYMP1-002 - Assay at 24 hr (AID 993); note: % is set by controls: 0 for no effect and ±100 for the full control effect
Method in brief: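 Cells plated 2500/well, 5 hr 37 C; compounds added, 24 hr 37 C; CellTiter-Glo added, 30 min RT; luminescence read. Tetraoctylammonium bromide positive control. Hill-equation AC50.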

[14] = Cell Viability - LYMP1-002 - Assay at 40 hr (AID 994);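 note: 0% = DMSO only and full inhibition = 92 µM tetraoctylammonium bromide; nearly all actives have a fitted effect of over 60% in size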
Method in brief: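 Luminescent ATP signal served as the viability readout, with decreases taken as toxicity. Cells were treated with compounds across a concentration range for 40 hours at 37 C, and AC50 values came from standard Hill modeling.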

[15] = qHTS Assay for Identification of Small Molecule Inducers of Hypoxia Response (AID 2120; active = well fitted curve in the direction sought with a large enough effect in the signal ratio, with a control signal flat, not every such curve was filed as active; the % refers to the signal ratio; note: 0% is about no effect)
Method in brief: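 ME-180 HRE-bla cells plated in Opti-MEM/0.5% dialyzed FBS, rested 4-5 h, then dosed with compound titrations by pin tool. After 17 h at 37 degrees C, CCF4 dye loaded 2.5 h at RT; 460/530 nm ratio gave %Activity and AC50.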

[16] = target: Androgen receptor (Homo sapiens) (UniProt P10275); test: qHTS assay for small molecule agonists of androgen receptor signaling (AID 588515; active = well fitted curve in the direction sought with a large enough effect in the signal ratio, with a control signal flat; the % refers to the signal ratio; note: % is set by controls: 0 for no effect and ±100 for the full control effect); details: AR-UAS-bla HEK293, beta-lactamase ratio, agonist 16 h; active compounds read high
Chain of Androgen receptor (Homo sapiens) (P10275 whole entry, looked up): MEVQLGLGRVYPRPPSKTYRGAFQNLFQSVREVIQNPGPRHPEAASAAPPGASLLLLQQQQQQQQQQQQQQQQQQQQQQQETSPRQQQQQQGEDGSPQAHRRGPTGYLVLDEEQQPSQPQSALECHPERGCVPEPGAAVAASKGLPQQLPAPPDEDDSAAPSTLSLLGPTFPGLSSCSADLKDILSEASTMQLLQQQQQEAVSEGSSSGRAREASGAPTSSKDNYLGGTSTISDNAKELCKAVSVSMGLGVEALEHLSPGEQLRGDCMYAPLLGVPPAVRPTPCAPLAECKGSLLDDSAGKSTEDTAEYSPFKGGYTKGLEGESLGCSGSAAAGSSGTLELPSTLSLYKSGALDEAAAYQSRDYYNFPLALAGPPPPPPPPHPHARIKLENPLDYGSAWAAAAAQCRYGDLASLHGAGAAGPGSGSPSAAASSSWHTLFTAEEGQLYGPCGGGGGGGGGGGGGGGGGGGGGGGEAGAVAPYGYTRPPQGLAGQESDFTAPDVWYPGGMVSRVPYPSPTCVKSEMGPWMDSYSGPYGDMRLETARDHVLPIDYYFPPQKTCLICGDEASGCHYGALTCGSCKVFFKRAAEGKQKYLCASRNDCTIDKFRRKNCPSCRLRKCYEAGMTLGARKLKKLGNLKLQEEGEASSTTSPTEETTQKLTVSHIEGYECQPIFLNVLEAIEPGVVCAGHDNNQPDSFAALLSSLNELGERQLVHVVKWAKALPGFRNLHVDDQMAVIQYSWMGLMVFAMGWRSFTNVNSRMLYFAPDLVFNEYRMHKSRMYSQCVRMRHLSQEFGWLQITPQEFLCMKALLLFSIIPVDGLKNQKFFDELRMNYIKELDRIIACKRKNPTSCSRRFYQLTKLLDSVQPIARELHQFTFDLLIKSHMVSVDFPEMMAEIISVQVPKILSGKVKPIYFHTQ
Method in brief: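 EC50 and efficacy came from Hill fits of titrations (up to 92 uM) normalized to 30 nM R1881 as 100% and DMSO as 0%. Compound exposure was 16 h at 37 C on AR-UAS-bla HEK293 cells, with a 405/460/530 nm CCF4 fluorescence read.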

[17] = Cell Viability - LYMP2-006 (AID 978)
Method in brief: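 Concentration-dependent loss of intracellular ATP in a human lymphoblastoid line after 24 hr treatment at 37 C was measured by CellTiter-Glo luminescence, with AC50 values obtained from standard Hill-equation modelling.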

[18] = Cell Viability - LYMP2-016 (AID 984)
Method in brief: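 Acute toxicity in a Coriell human lymphoblastoid line is scored as loss of intracellular ATP over 24 h of treatment in complete medium. CellTiter-Glo signal is fitted across concentrations with the Hill equation to give AC50.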

CCCC(C)CO (stereo not given)
inactive: Potency [1] | Potency [2] | Potency [3] | Potency [4] | Potency [5] | Potency [6] | Potency [7] | Potency [8] | Potency [9] | Potency [10] | Potency [11] | outcome [12] | Potency [13] | Potency [14] | outcome [15] | activation [16] -5.4%

CC/C=C1/OC(=O)c2ccccc21
inactive: Potency [1] | Potency [2] | Potency [17] | Potency [3] | Potency [4] | Potency [5] | Potency [6] | Potency [8] | Potency [9] | Potency [10] | Potency [11] | outcome [12] | Potency [14] | outcome [15] | activation [16] 15.6%

CCCC=O
inactive: Potency [1] | Potency [2] | Potency [17] | Potency [3] | Potency [4] | Potency [5] | Potency [6] | Potency [7] | Potency [18] | Potency [8] | Potency [9] | Potency [10] | Potency [11] | outcome [12] | Potency [13] | Potency [14] | outcome [15]

O=Cc1ccc(Cl)cc1
inactive: Potency [1] | Potency [2] | Potency [17] | Potency [3] | Potency [5] | Potency [6] | Potency [7] | Potency [18] | Potency [8] | Potency [9] | Potency [10] | Potency [11] | outcome [12] | Potency [13] | Potency [14] | outcome [15] | activation [16] -1.22%

BrC/C=C/CBr
inactive: Potency [1] | Potency [2] | Potency [17] | Potency [3] | Potency [4] | Potency [5] | Potency [6] | Potency [7] | Potency [18] | Potency [8] | Potency [9] | Potency [10] | Potency [11] | outcome [12] | Potency [13] | Potency [14] | outcome [15]

Cc1ccc(C)c(O)c1
inactive: Potency [1] | Potency [2] | Potency [17] | Potency [3] | Potency [4] | Potency [5] | Potency [6] | Potency [7] | Potency [18] | Potency [8] | Potency [9] | Potency [10] | Potency [11] | outcome [12] | Potency [13] | Potency [14] | outcome [15]

CC(C)(O)C(=O)O
inactive: Potency [1] | Potency [2] | Potency [17] | Potency [3] | Potency [4] | Potency [5] | Potency [6] | Potency [7] | Potency [18] | Potency [8] | Potency [9] | Potency [10] | Potency [11] | outcome [12] | Potency [13] | Potency [14] | outcome [15]

Nc1ccccc1S(=O)(=O)O
inactive: Potency [1] | Potency [2] | Potency [17] | Potency [3] | Potency [4] | Potency [5] | Potency [6] | Potency [7] | Potency [18] | Potency [8] | Potency [9] | Potency [10] | Potency [11] | outcome [12] | Potency [13] | Potency [14] | outcome [15]

CCCCC=O
inactive: Potency [1] | Potency [2] | Potency [17] | Potency [3] | Potency [4] | Potency [5] | Potency [6] | Potency [7] | Potency [18] | Potency [8] | Potency [9] | Potency [10] | Potency [11] | outcome [12] | Potency [13] | Potency [14] | outcome [15]

Cc1ccc2c(c1[N+](=O)[O-])C(=O)c1ccccc1C2=O
inactive: Potency [1] | Potency [2] | Potency [17] | Potency [3] | Potency [4] | Potency [5] | Potency [7] | Potency [18] | Potency [8] | Potency [9] | Potency [10] | Potency [13] | Potency [14] | outcome [15]

CCC(C)O (stereo not given)
inactive: Potency [1] | Potency [2] | Potency [17] | Potency [3] | Potency [4] | Potency [5] | Potency [6] | Potency [7] | Potency [18] | Potency [8] | Potency [9] | Potency [10] | Potency [11] | Potency [13] | Potency [14] | outcome [15]

COC(=O)c1ccccc1
inactive: Potency [1] | Potency [2] | Potency [17] | Potency [3] | Potency [4] | Potency [5] | Potency [6] | Potency [7] | Potency [18] | Potency [8] | Potency [9] | Potency [10] | Potency [11] | outcome [12] | Potency [14] | outcome [15]

CCCCC(CC)C(=O)O (stereo not given)
inactive: Potency [1] | Potency [2] | Potency [17] | Potency [3] | Potency [4] | Potency [5] | Potency [6] | Potency [18] | Potency [9] | Potency [10] | Potency [11] | outcome [12] | Potency [14] | outcome [15]

Source: PubChem BioAssay (NCATS)
